Common to all, as to assay: DAPPL (digital affinity profiling via proximity ligation, sequencing); 10 mM Tris-HCl pH 7.5, 50 mM NaCl, 1 mM DTT, 4% glycerol, room temperature, 30 min; GST-TFs on glutathione beads, 16-mer random dsDNA library, 0.1% formaldehyde crosslink after washing; high values mean tight binding
Common to all, as to conditions: protein: recombinant; tags: N-terminal GST; dsDNA, one strand shown

Assay [1] deals with T1, FLI1 (Homo sapiens, UniProt Q01543 1-452).
T1 sequence: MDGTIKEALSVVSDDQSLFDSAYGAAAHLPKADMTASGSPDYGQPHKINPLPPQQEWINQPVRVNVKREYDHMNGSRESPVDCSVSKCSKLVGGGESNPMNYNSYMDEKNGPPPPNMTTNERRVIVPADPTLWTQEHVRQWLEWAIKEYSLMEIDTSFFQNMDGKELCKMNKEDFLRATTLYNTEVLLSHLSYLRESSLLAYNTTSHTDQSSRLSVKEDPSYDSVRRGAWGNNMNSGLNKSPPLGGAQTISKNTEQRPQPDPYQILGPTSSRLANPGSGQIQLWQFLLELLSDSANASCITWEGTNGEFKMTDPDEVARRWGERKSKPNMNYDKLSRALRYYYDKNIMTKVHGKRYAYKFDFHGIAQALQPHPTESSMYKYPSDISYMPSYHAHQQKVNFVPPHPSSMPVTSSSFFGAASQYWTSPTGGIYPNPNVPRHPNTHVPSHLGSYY
The method, boiled down:
(§1)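 Binding signal is given per hexamer as its read frequency for a factor divided by its frequency in the tag-only sample. GST-fused human transcription factors were expressed in yeast, captured on glutathione beads, barcoded with DNA and pooled with that sample, then incubated with 200 nmole of a 16-mer random double-stranded DNA library in Tris/NaCl/DTT/glycerol buffer for 30 min at room temperature. The pools were then washed, crosslinked, proximity-ligated, amplified by PCR and sequenced on an Illumina NextSeq500.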

For assay [2], the target named is T2, ELK1 (Homo sapiens, UniProt P19419 1-428).
T2 sequence: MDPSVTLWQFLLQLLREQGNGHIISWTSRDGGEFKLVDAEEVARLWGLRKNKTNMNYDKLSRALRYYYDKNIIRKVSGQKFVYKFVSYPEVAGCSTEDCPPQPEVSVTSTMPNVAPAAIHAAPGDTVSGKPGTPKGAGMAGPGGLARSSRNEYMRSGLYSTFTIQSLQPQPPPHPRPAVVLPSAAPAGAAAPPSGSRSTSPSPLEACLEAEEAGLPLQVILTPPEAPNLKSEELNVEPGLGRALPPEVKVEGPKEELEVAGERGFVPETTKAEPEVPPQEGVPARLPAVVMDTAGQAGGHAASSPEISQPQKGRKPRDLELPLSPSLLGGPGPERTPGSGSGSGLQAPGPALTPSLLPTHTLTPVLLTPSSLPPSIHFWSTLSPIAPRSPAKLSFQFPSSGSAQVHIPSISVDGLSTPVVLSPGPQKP
The method, boiled down: as §1

For assay [3], the target named is T3, GABPA (Homo sapiens, UniProt Q06546 1-454).
T3 sequence: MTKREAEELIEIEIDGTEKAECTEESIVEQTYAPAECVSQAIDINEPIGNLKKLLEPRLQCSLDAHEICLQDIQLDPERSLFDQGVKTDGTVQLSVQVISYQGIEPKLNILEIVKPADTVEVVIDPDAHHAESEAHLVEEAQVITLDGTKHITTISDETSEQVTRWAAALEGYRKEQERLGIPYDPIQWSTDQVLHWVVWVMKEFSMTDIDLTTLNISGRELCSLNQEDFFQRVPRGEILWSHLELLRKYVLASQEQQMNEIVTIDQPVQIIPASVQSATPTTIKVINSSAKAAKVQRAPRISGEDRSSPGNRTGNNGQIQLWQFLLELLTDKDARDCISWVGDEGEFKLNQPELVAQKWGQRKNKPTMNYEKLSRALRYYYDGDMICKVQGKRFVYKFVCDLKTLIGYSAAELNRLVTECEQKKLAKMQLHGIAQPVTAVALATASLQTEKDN
The gist of the method: as §1

The target in assay [4] is T4, ERG (Homo sapiens, UniProt P11308 1-479).
T4 sequence: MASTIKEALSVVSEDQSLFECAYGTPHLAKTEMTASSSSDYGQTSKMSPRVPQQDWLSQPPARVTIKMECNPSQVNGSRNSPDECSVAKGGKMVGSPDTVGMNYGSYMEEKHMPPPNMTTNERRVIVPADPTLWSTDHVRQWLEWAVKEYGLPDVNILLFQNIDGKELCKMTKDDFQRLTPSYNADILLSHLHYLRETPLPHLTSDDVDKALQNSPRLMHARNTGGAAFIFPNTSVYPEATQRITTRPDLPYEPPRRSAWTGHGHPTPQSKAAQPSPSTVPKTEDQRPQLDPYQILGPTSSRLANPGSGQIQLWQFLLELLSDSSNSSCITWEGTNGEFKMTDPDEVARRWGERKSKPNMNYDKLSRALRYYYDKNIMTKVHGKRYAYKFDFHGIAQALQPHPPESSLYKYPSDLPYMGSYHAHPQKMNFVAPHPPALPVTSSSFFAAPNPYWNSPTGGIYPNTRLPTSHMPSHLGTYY
The method, boiled down: as §1

Assay [5] has as its target ELF1 (Homo sapiens, UniProt P32519 1-619). The gist of the method:
as §1

The target in assay [6] is T5, EHF (Homo sapiens, UniProt Q9NZC4 1-300).
T5 sequence: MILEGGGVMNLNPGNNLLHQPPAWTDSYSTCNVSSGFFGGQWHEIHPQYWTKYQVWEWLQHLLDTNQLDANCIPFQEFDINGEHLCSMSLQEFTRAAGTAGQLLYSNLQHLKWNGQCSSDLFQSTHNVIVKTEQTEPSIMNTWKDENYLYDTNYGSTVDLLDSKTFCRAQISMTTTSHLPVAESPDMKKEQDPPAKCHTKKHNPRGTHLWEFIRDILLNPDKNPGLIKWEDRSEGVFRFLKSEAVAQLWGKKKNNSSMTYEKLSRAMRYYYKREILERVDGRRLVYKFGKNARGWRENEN
The gist of the method: as §1

Assay [7] deals with SPI1 (Homo sapiens, UniProt P17947 1-270). The gist of the method: as §1
Assay [8] concerns the target SPIB (Homo sapiens, UniProt Q01892 1-262). The method, boiled down:
as §1

In assay [9] the target is T6, ELK3 (Homo sapiens, UniProt P41970 1-407).
T6 sequence: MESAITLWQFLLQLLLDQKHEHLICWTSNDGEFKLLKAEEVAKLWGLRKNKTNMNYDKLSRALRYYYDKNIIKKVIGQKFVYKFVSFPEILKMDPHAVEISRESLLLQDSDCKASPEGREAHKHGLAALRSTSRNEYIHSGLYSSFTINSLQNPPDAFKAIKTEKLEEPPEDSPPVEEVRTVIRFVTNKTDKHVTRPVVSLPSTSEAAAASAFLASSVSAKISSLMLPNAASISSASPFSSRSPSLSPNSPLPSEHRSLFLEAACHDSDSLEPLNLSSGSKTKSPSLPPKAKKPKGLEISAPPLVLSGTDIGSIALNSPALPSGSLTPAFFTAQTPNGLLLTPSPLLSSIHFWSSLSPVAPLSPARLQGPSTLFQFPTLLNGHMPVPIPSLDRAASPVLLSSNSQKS
The method, boiled down: as §1

SPIB, sequence (Q01892 whole entry): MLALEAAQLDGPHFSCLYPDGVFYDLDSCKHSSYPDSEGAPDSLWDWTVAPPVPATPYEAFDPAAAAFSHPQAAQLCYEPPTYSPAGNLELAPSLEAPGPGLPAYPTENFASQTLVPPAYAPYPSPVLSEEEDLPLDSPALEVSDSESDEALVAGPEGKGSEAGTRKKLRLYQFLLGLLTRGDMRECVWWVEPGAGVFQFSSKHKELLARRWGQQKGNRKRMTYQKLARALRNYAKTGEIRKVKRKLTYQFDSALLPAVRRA
ELF1, sequence (P32519 whole entry): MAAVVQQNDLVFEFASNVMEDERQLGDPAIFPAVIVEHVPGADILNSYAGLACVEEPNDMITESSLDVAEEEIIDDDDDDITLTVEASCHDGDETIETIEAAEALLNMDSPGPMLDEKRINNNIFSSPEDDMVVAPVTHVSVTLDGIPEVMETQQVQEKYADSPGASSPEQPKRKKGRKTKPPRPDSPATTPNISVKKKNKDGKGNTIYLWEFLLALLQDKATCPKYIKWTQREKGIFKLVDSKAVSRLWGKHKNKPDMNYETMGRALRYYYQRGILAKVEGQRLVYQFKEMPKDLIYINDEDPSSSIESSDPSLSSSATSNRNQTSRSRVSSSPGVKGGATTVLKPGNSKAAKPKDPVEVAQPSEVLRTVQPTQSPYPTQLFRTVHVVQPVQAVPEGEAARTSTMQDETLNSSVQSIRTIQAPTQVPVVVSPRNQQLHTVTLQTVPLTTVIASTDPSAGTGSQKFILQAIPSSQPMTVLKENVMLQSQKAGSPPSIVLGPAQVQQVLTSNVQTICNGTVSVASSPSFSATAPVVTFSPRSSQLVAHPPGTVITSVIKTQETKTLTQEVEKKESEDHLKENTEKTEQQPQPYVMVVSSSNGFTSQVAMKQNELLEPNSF

For the sequence ATGGTA, the binding signal in [1] is 1.39 fold enrichment (6-mer frequency, TF over GST control); in [2], 1.44 fold enrichment (6-mer frequency, TF over GST control); in assay [3], 1.39 fold enrichment (6-mer frequency, TF over GST control); in [4] it was 1.33 fold enrichment (6-mer frequency, TF over GST control); in assay [5], 1.36 fold enrichment (6-mer frequency, TF over GST control); in assay [6], 1.43 fold enrichment (6-mer frequency, TF over GST control). In addition, the binding signal in [7] was 1.23 fold enrichment (6-mer frequency, TF over GST control); in [8], 1.42 fold enrichment (6-mer frequency, TF over GST control); in assay [9], 1.36 fold enrichment (6-mer frequency, TF over GST control).

TCTCAG: the binding signal is 1.4 fold enrichment (6-mer frequency, TF over GST control) in [1]; 1.48 fold enrichment (6-mer frequency, TF over GST control) in assay [2]; 1.42 fold enrichment (6-mer frequency, TF over GST control) in [3]; 1.43 fold enrichment (6-mer frequency, TF over GST control) in [4]; 1.45 fold enrichment (6-mer frequency, TF over GST control) in assay [5]; 1.43 fold enrichment (6-mer frequency, TF over GST control) in assay [6]. Also, the binding signal was 1.55 fold enrichment (6-mer frequency, TF over GST control) in assay [7]; 1.39 fold enrichment (6-mer frequency, TF over GST control) in assay [8]; 1.39 fold enrichment (6-mer frequency, TF over GST control) in assay [9].

Take TTAACA: the binding signal was 1.18 fold enrichment (6-mer frequency, TF over GST control) in [1]; 1.13 fold enrichment (6-mer frequency, TF over GST control) in [2]; 1.15 fold enrichment (6-mer frequency, TF over GST control) in [3]; 1.15 fold enrichment (6-mer frequency, TF over GST control) in [4]; 1.17 fold enrichment (6-mer frequency, TF over GST control) in [5]; 1.13 fold enrichment (6-mer frequency, TF over GST control) in assay [6]. Moreover, the binding signal in [7] was 1.15 fold enrichment (6-mer frequency, TF over GST control); in assay [8] it was 1.14 fold enrichment (6-mer frequency, TF over GST control); in [9], 1.19 fold enrichment (6-mer frequency, TF over GST control).

Consider ATTCTG, for which the binding signal in assay [1] is 1.35 fold enrichment (6-mer frequency, TF over GST control); in assay [2] it was 1.23 fold enrichment (6-mer frequency, TF over GST control); in [3], 1.33 fold enrichment (6-mer frequency, TF over GST control); in [4], 1.21 fold enrichment (6-mer frequency, TF over GST control); in assay [5], 1.26 fold enrichment (6-mer frequency, TF over GST control); in assay [6], 1.34 fold enrichment (6-mer frequency, TF over GST control). In addition, the binding signal in assay [7] is 1.27 fold enrichment (6-mer frequency, TF over GST control); in [8], 1.15 fold enrichment (6-mer frequency, TF over GST control); in [9], 1.37 fold enrichment (6-mer frequency, TF over GST control).

As to TCTAAG, the binding signal in assay [1] was 1.22 fold enrichment (6-mer frequency, TF over GST control); in assay [2], 1.19 fold enrichment (6-mer frequency, TF over GST control); in [3], 1.3 fold enrichment (6-mer frequency, TF over GST control); in assay [4], 1.2 fold enrichment (6-mer frequency, TF over GST control); in [5], 1.29 fold enrichment (6-mer frequency, TF over GST control); in assay [6] it was 1.28 fold enrichment (6-mer frequency, TF over GST control). The binding signal was 1.17 fold enrichment (6-mer frequency, TF over GST control) in [7]; 1.28 fold enrichment (6-mer frequency, TF over GST control) in assay [8]; 1.22 fold enrichment (6-mer frequency, TF over GST control) in assay [9].

As to ATGCTC, the binding signal in assay [1] is 1.43 fold enrichment (6-mer frequency, TF over GST control); in assay [2], 1.31 fold enrichment (6-mer frequency, TF over GST control); in [3], 1.36 fold enrichment (6-mer frequency, TF over GST control); in assay [4], 1.34 fold enrichment (6-mer frequency, TF over GST control); in assay [5], 1.36 fold enrichment (6-mer frequency, TF over GST control); in assay [6] it was 1.34 fold enrichment (6-mer frequency, TF over GST control). For the same sequence, the binding signal in assay [7] was 1.41 fold enrichment (6-mer frequency, TF over GST control); in [8] it was 1.35 fold enrichment (6-mer frequency, TF over GST control); in assay [9] it was 1.27 fold enrichment (6-mer frequency, TF over GST control).

As to CGCTTC, the binding signal is 1.94 fold enrichment (6-mer frequency, TF over GST control) in [1]; 2.2 fold enrichment (6-mer frequency, TF over GST control) in assay [2]; 1.99 fold enrichment (6-mer frequency, TF over GST control) in assay [3]; 2.07 fold enrichment (6-mer frequency, TF over GST control) in [4]; 2.04 fold enrichment (6-mer frequency, TF over GST control) in assay [5]; 2.16 fold enrichment (6-mer frequency, TF over GST control) in [6]. Also, the binding signal was 2 fold enrichment (6-mer frequency, TF over GST control) in [7]; 2.05 fold enrichment (6-mer frequency, TF over GST control) in [8]; 2.29 fold enrichment (6-mer frequency, TF over GST control) in [9].

For the origin of these results see publication PMC7862700, “An all-to-all approach to the identification of sequence-specific readers for epigenetic DNA modifications on cytosine”.
